An excerpt weighted towards active compounds, which were near 2.4% of everything screened.
SENP7 inh = blocks the human protease SENP7. recombinant SENP7, Z-RLRGG-aminoluciferin luminescence, 40 min. inhibition, % at 5 µM. hit rate 1.5% among 330,000. AID 434973;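 active means inhibition above about 50% at the single test dose, limit read from the data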;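 further: plate controls were DMSO with enzyme for no effect and no enzyme buffer wells for full effect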
Target sequence (Q9BQF6 706-1050 limits assumed): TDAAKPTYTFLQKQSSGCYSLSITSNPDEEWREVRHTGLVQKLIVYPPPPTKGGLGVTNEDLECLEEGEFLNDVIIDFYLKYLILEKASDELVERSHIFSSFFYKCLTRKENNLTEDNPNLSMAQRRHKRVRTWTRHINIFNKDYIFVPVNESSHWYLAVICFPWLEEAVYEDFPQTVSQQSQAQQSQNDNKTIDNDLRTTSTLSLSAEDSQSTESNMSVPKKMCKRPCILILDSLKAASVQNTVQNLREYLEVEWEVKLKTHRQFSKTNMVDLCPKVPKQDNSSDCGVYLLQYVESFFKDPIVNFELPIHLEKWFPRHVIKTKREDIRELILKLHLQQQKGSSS
SENP6 inh = blocks the human protease SENP6 | AID 2599 | Q9GZR1 | hit rate 1.8% among 330,000 | inhibition, % at 10 µM | Recombinant SENP6 catalytic domain, aminoluciferin luminescence;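 active means inhibition above about 50% at the single tested dose, limit read from the data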;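 further: plate controls were DMSO wells with enzyme for no effect and DMSO wells lacking enzyme for full effect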
SENP8 block-1 = SENP8 (human) protease inhibition; Q96LD8; recombinant SENP8, Nedd8 substrate fluorescence; hit rate 0.64% among 360,000; inhibition, % at 20 µM; AID 602440; in the data active means inhibition mostly above about 40%, no sharp cut-off; inactive means mostly below about 27%
SENP8 block-2 = inhibitors of human SENP8 protease; hit rate 1.2% among 330,000; inhibition, % at 10 µM; purified SENP8, Z-RLRGG-aminoluciferin cleavage, luminescence; Q96LD8; in the data active means inhibition above about 50%
Platelet DG rel = modulates dense granule release in human platelets; AID 1663; hit rate 0.22% among 300,000; human platelet-rich plasma, SFLLRN dense granule ATP release, luminescence; inhibition, %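 (compounds screened at 7.5 µM in platelet-rich plasma)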;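 active means mean replicate score, as percent of positive control, at or above 50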
SENP8 confirm = human SENP8 inhibition, confirmed. shares compounds with SENP7 inh. inhibition, % at 12.5 µM. Recombinant SENP8, Z-RLRGG-aminoluciferin luminescence, 60 min. AID 488912. hit rate 40% among 6,200;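 active means mean inhibition across replicates above about 50%, limit read from the data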
SENP6 conf = confirmation of human SENP6 protease inhibitors | shares compounds with SENP7 inh | recombinant SENP6, Z-RLRGG-aminoluciferin luminescence | inhibition, % at 12.5 µM | hit rate 58% among 6,200 | AID 488915
SENP7 conf = confirmation of human SENP7 protease inhibitors; shares compounds with SENP7 inh; recombinant SENP7, Z-RLRGG-aminoluciferin luminescence, 40 min; inhibition, % at 12.5 µM; hit rate 69% among 6,200
Casp3 select = caspase-3 inhibition (SENP selectivity assay). shares compounds with SENP7 inh. purified caspase-3, Z-DEVD-aminoluciferin luminescence, 60 min. inhibition, % at 12.5 µM. hit rate 60% among 6,200. AID 488918;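 active means mean inhibition above about 50%, limit read from the data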;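 further: plate controls were enzyme with DMSO for no effect and wells without caspase-3 for full effect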
Target sequence (P42574 28-227 limits assumed): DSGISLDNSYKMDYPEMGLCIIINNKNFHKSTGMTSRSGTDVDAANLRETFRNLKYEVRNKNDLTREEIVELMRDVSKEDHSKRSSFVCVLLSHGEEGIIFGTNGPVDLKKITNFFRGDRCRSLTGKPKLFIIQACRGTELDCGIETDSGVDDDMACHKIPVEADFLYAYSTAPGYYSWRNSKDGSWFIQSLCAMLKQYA
SENP luc ctr = interferes with luciferase luminescence in SENP counter-screen. hit rate 39% among 6,200. inhibition, % at 12.5 µM. Pre-incubated SENP8/Z-RLRGG-aminoluciferin, luciferase luminescence interference. shares compounds with SENP7 inh. AID 488919;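 active means mean inhibition above about 50% when retested at one dose, limit read from the data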;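 further: plate controls were DMSO wells with completed reaction for no effect and substrate without enzyme for full effect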
The depositor's hits bear a star; i = inactive; . = no result shown.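 How the source made its calls, unless noted: active means mean inhibition above about 50% in the one-dose retest (limit read from the data); inactive means the rest.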

SMILES | SENP7 inh | SENP6 inh | SENP8 block-1 | SENP8 block-2 | Platelet DG rel | SENP8 confirm | SENP6 conf | SENP7 conf | Casp3 select | SENP luc ctr
COc1cccc(C(=O)COC(=O)c2cccs2)c1 | 86* | 84* | 8 | 77* | 13 | 1 | 81* | 97* | 84* | 82*
O=c1c(-c2ccc3c(c2)OCCO3)coc2cc(O)cc(O)c12 | 58* | 67* | 32 | 50* | 3 | 76* | 73* | 89* | 58* | 70*
O=C(Nc1ccc(C(=O)N2CCCCC2)cc1)c1ccccc1 | . | . | 2 | . | . | . | . | . | . | .
Cc1cccnc1NC(=O)c1ccc(NS(=O)(=O)/C=C/c2ccccc2)cc1 | -7 | -3 | 20 | -6 | 10 | . | . | . | . | .
C/C(=N\N(C)C)C1=C(O)c2ccccc2C1=O | 1 | -6 | 18 | -6 | -8 | . | . | . | . | .
COC(=O)c1nn(C)c(=O)[nH]c1=O | . | . | 3 | . | . | . | . | . | . | .
O=C(NCc1ccco1)c1nc2ccccc2s1 | -2 | 14 | 24 | -6 | -3 | . | . | . | . | .
c1ccc(CSc2ccc(-c3ccco3)nn2)cc1 | 18 | 60* | -3 | 19 | 4 | 21 | 54* | 79* | 52* | 10
CC(NC(=O)Nc1ccccc1Cl)c1ccc2c(c1)OCO2 (centres undefined) | 10 | -18 | 1 | -12 | -4 | . | . | . | . | .
O=C(Nc1ccc(OCc2ccccc2)cc1)c1cccc([N+](=O)[O-])c1 | 56* | -4 | 16 | -9 | -1 | -7 | -4 | 6 | 5 | -5
Cc1ccc(CSc2ccc(-c3ccco3)nn2)cc1 | 68* | 84* | 0 | -1 | 27 | 33 | 77* | 96* | 69* | 30
Cc1ccc(NC(=O)c2cnn(-c3ccccc3)c2C)cc1C | 90* | 85* | 16 | 77* | 9 | 5 | 86* | 97* | 80* | 40
CCCCCCCCN1C(=O)[C@H](CC(=O)N2CCN(C(=O)OCC)CC2)C[C@@]2(C(=O)OCC)CCCC=C12 | . | . | 18 | . | . | . | . | . | . | .
CCCSC1=N/C(=C\c2ccc([N+](=O)[O-])o2)C(=O)S1 | . | . | 32 | . | . | . | . | . | . | .
N#CC1(NC(=O)COC(=O)c2ccccc2[N+](=O)[O-])CCCCC1 | -2 | -4 | 3 | 0 | -2 | . | . | . | . | .
c1ccc(Nc2nc3ccccc3o2)cc1 | 97* | 97* | 10 | 90* | 5 | 10 | 97* | -1 | 93* | 94*
CN(C)C(=S)Nc1nc2ccccc2s1 | . | . | 10 | . | 6 | . | . | . | . | .
COc1cc(SC)ccc1C(=O)Nc1c(C)cccc1C | -2 | 7 | 12 | 3 | 6 | . | . | . | . | .
Cc1nc2ccc(NC(=O)c3cncc(Br)c3)cc2s1 | -5 | 0 | 25 | -4 | 5 | . | . | . | . | .
CCOc1ccc(N(CC(=O)N2CCN(Cc3ccccc3)CC2)S(C)(=O)=O)cc1 | -13 | -30 | 12 | -3 | -10 | . | . | . | . | .
Cc1cc(NC(=O)c2ccc3c(c2)OCO3)no1 | 14 | 6 | 12 | -9 | 0 | . | . | . | . | .
CCOC(=O)c1ccc(NCc2nc3ccccc3[nH]2)cc1 | 58* | 93* | -46 | 85* | -1 | 67* | 61* | 83* | 68* | 71*
CNC(=O)c1c(I)c(C(=O)NCC(=O)Nc2c(I)c(C(=O)O)c(I)c(C(=O)NCCO)c2I)c(I)c(N(C)C(C)=O)c1I | -5 | -5 | 11 | 1 | . | . | . | . | . | .
Cc1nc(NC(=O)c2ccccc2)sc1-c1csc(Nc2cccc(Cl)c2)n1 | 9 | 39 | . | 24 | 4 | . | . | . | . | .
Oc1ccccc1C1Nc2cccc3cccc(c23)N1 | 5 | 30 | -113 | 16 | 5 | . | . | . | . | .
SMILES | SENP7 inh | SENP6 inh | SENP8 block-1 | SENP8 block-2 | Platelet DG rel | SENP8 confirm | SENP6 conf | SENP7 conf | Casp3 select | SENP luc ctr
COc1ccccc1-n1c(SCC(=O)Nc2ccc(Br)cc2)nc(O)cc1=O | -2 | 1 | 20 | 5 | 10 | . | . | . | . | .
CC1C(=O)NN=C1C(=O)N/N=C\c1ccc(O)cc1O (centres undefined) | 75* | 71* | 8 | 61* | 13 | 68* | 65* | 87* | 89* | 24
Cc1ccc(N2Cc3ccccc3C2=O)cc1 | 94* | 93* | -19 | 89* | 21 | 91* | 93* | 101* | 95* | 54*
Cc1[nH][nH]c(=O)c1N=Nc1ccc(Br)c(Cl)c1 | 71* | 94* | 28 | 86* | -23 | 40 | 49 | 44 | 46 | -4
O=C(O)c1cc(N2CCOCC2)nc2ccccc12 | 14 | -5 | -314 | -10 | 4 | . | . | . | . | .
COc1ccc(Cn2c(N)c(C#N)c3nc4ccccc4nc32)cc1OC | 14 | 34 | i | 16 | 2 | . | . | . | . | .
COC(=O)c1cc(-c2ccc(OC)c(OC)c2)n[nH]1 | 9 | -11 | 17 | 3 | -2 | . | . | . | . | .
COc1cccc2cc(-c3nc(-c4cccs4)cs3)c(=O)oc12 | -4 | -13 | -318 | -10 | -9 | . | . | . | . | .
O=S(=O)(O)c1cc(O)c(N=Nc2ccc(O)cc2O)c2ccccc12 | . | . | 12 | . | . | . | . | . | . | .
N/C(=N\OC(=O)c1ccc2c(c1)OCO2)c1cccc([N+](=O)[O-])c1 | 45 | 42 | 15 | 15 | 8 | . | . | . | . | .
Nc1nc(-c2ccccc2)nc2sc3c(c12)CCCC3 | 75* | 84* | -401 | 58* | -11 | 3 | 70* | 90* | 46 | 12
CC(=O)c1ccccn1 | 1 | -14 | 7 | -12 | 16 | . | . | . | . | .
COc1cccc(/C=C/c2ccc3cccc(O)c3n2)c1OC | 36 | 58* | -57 | 42 | 9 | 52* | 40 | 89* | 52* | 30
COc1cccc(-c2cc(C(=O)N3CCCCCC3)no2)c1 | 45 | 67* | 13 | 48 | 2 | 62* | 61* | 85* | 62* | 49
Cc1nn2cc(-c3ccc(-c4ccccc4)cc3)nc2s1 | 58* | -1 | -118 | 13 | 6 | 3 | 11 | 6 | 8 | 6
c1ccc2c(-c3nc(-c4ccncc4)no3)cccc2c1 | 25 | 45 | -306 | 1 | -12 | . | . | . | . | .
Cc1ccc(NC(=O)Cc2noc3ccccc23)cc1 | 44 | 51* | 3 | 24 | -2 | 47 | 47 | 74* | 61* | 17
COC(=O)c1sc(NC(=O)c2cc3c(s2)CCCC3)nc1C | 80* | 23 | -221 | 35 | -2 | 34 | 34 | 90* | 52* | 40

Screens from PubChem BioAssay.
